Active and inactive are the calls of the source.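 The calls were made as follows: active = cell event count below 40, meaning activity score above 60 where score is 100 minus count; inactive = the rest.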
Experiment: LNCaP cell loss by flow event count, confirmation, cytotoxicity control for prostate differentiation activator project, single point (AID 1076);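 also: counts scatter-gated live cells after medium removal discards detached dead cells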
Conditions: flow cytometry event count, 4 d, at 100 µM, stronger effect = lower value

Structure (SMILES) | cell event count
CCn1c(=O)cc(SCC(=O)NCCCN2CCN(c3ccccc3F)CC2)c2ccccc21 | 6 (inactive)
CCOC(=O)N1CCC(NC(=O)C2CCCN(Cc3nc(-c4cccc(Cl)c4)oc3C)C2)CC1 (stereo unspecified) | 33 (inactive)
Cc1ccc(S(=O)(=O)NCCCCC(NC(=O)OC(C)(C)C)C(=O)O)cc1 (stereo unspecified) (tested in a mixture with another compound) | 203 (inactive)
CCN1C=C(Cc2cccs2)C2=C(C1)C(c1cccs1)C(C#N)=C(N)O2 (stereo unspecified) | 40 (inactive)
CCc1ccc(-c2nc(CN3CCC(C(=O)NCCN(CC)c4ccccc4)CC3)c(C)o2)cc1 | 6 (inactive)
COc1ccc(-n2nnnc2SCC(=O)c2ccc(O)c(O)c2)cc1 | 9 (inactive)
COc1ccc(CCn2c(=N)c(C(=O)NCc3ccco3)cc3c(=O)n4ccccc4nc32)cc1 | 32 (inactive)
CCC(=O)N(Cc1ccco1)c1nc(-c2cc(OC)ccc2OC)cs1 | 227 (inactive)
N=c1n(CCO)c2ccccc2n1CCOc1ccc(Cl)cc1Cl | 18 (inactive)
O=C(Cc1coc(-c2ccc(F)cc2)n1)N1CCOCC1 | 217 (inactive)
CCOC(=O)c1ccccc1NC(=O)Cn1c(-c2nonc2N)nc2ccccc21 | 72 (inactive)
CCc1ccc(-c2nc(CN3CCC(C(=O)NCc4ccccc4OC)CC3)c(C)o2)cc1 | 49 (inactive)
Nc1ccc(-c2nc3c(Cl)c(N)ccc3[nH]2)cc1 | 183 (inactive)
COc1ccc(Cl)cc1N1CCN(CCNC(=O)Nc2ccccc2C)CC1 | 6 (inactive)
Cn1c(=O)cc(SCC(=O)NCCCN2CCN(c3ccc(F)cc3)CC2)c2ccccc21 | 30 (inactive)
CCOC(=O)N1CCN(C(=O)C2CCN(Cc3nc(-c4ccccc4C)oc3C)CC2)CC1 | 111 (inactive)
CC(C)N1CCC2(CC1)N=C(c1ccc3c(c1)OCO3)CC(c1cc(Cl)ccc1O)N2 (stereo unspecified) | 46 (inactive)
CCOC(=O)c1c(C)[nH]c(C(=O)COC(=O)C2CC2C)c1C (stereo unspecified) | 37 (inactive)
CCC(C(=O)Nc1ccccc1OC)n1c(C(=O)OC)cc2ccsc21 (stereo unspecified) | 41 (inactive)

Structure (SMILES) | cell event count
CCOC(=O)C1CCN(S(=O)(=O)c2ccc(-c3nc4ccccc4s3)s2)CC1 | 70 (inactive)
O=C(Nc1cccc(Cl)c1)N1CCN(Cc2ccccc2)CC1 | 42 (inactive)
Cc1nc2c3cnn(-c4ccccc4)c3ncn2n1 | 159 (inactive)
O=S(=O)(Nc1cccc2ncccc12)c1cccs1 | 42 (inactive)
Cc1cc(C)n2nc(SCC(=O)Nc3ccc(F)cc3)nc2n1 | 226 (inactive)
COc1ccccc1CNC(=O)C1CCN(Cc2nc(-c3cccc(Cl)c3)oc2C)CC1 | 9 (inactive)
Cn1cc(CNC(=O)C2c3ccccc3Oc3ccccc32)cn1 | 465 (inactive)
Cc1cc(=O)n2nc(N3CCCC3C(=O)NCc3ccccn3)sc2n1 (stereo unspecified) | 101 (inactive)
Cc1cc(=O)c2ccccc2[nH]1 | 143 (inactive)
COC(=O)c1ccccc1S(=O)(=O)N(Cc1cc2cc3c(cc2[nH]c1=O)OCO3)C1CCCCC1 | 8 (inactive)
Cc1cccc(N2CCN(C(=O)CCNC(=O)Cn3ccc4ccccc4c3=O)CC2)c1C | 8 (inactive)
Cc1ccc(-n2c(SCC(=O)Nc3nccs3)nc3c(c2=O)SCC3)cc1 | 83 (inactive)
O=C(NCCCN1CCN(c2cccc(Cl)c2)CC1)c1ccc(N2CCCC2=O)cc1 | 52 (inactive)
Cc1noc(/C=C/c2ccco2)c1S(=O)(=O)N1CCC(C(=O)N2CCc3ccccc3C2)CC1 | 174 (inactive)
Cc1ccc(-c2noc(CCC(=O)NCCCN3CCN(c4cccc(Cl)c4)CC3)n2)cc1 | 22 (inactive)
CC(C)CCNC(=O)C1CCN(c2nc3ccccc3o2)CC1 | 73 (inactive)
COc1ccc(-n2c(C)nc3c(cnn3-c3ccc(Cl)cc3)c2=O)cc1 | 45 (inactive)
COC(=O)c1ccccc1NC(=O)CN1CCC(n2nnc3cc(F)ccc32)CC1 | 174 (inactive)
COc1ccc(N2CCN(c3oc(COc4ccccc4Cl)nc3C#N)CC2)cc1 | 214 (inactive)

Same assay, conditions: flow cytometry event count, 4 d, event count, at 10 µM, stronger effect = lower value

Structure (SMILES) | cell event count
CCn1c(=O)cc(SCC(=O)NCCCN2CCN(c3ccccc3F)CC2)c2ccccc21 | 338
CCOC(=O)N1CCC(NC(=O)C2CCCN(Cc3nc(-c4cccc(Cl)c4)oc3C)C2)CC1 (stereo unspecified) | 114
Cc1ccc(S(=O)(=O)NCCCCC(NC(=O)OC(C)(C)C)C(=O)O)cc1 (stereo unspecified) (tested in a mixture with another compound) | 138
CCN1C=C(Cc2cccs2)C2=C(C1)C(c1cccs1)C(C#N)=C(N)O2 (stereo unspecified) | 200
CCc1ccc(-c2nc(CN3CCC(C(=O)NCCN(CC)c4ccccc4)CC3)c(C)o2)cc1 | 150
COc1ccc(-n2nnnc2SCC(=O)c2ccc(O)c(O)c2)cc1 | 205
COc1ccc(CCn2c(=N)c(C(=O)NCc3ccco3)cc3c(=O)n4ccccc4nc32)cc1 | 225
CCC(=O)N(Cc1ccco1)c1nc(-c2cc(OC)ccc2OC)cs1 | 158
N=c1n(CCO)c2ccccc2n1CCOc1ccc(Cl)cc1Cl | 272
O=C(Cc1coc(-c2ccc(F)cc2)n1)N1CCOCC1 | 71.5
CCOC(=O)c1ccccc1NC(=O)Cn1c(-c2nonc2N)nc2ccccc21 | 122
CCc1ccc(-c2nc(CN3CCC(C(=O)NCc4ccccc4OC)CC3)c(C)o2)cc1 | 190
Nc1ccc(-c2nc3c(Cl)c(N)ccc3[nH]2)cc1 | 206
COc1ccc(Cl)cc1N1CCN(CCNC(=O)Nc2ccccc2C)CC1 | 506
Cn1c(=O)cc(SCC(=O)NCCCN2CCN(c3ccc(F)cc3)CC2)c2ccccc21 | 211
CCOC(=O)N1CCN(C(=O)C2CCN(Cc3nc(-c4ccccc4C)oc3C)CC2)CC1 | 244
CC(C)N1CCC2(CC1)N=C(c1ccc3c(c1)OCO3)CC(c1cc(Cl)ccc1O)N2 (stereo unspecified) | 43.5
CCOC(=O)c1c(C)[nH]c(C(=O)COC(=O)C2CC2C)c1C (stereo unspecified) | 976
CCC(C(=O)Nc1ccccc1OC)n1c(C(=O)OC)cc2ccsc21 (stereo unspecified) | 270

Structure (SMILES) | cell event count
CCOC(=O)C1CCN(S(=O)(=O)c2ccc(-c3nc4ccccc4s3)s2)CC1 | 136
O=C(Nc1cccc(Cl)c1)N1CCN(Cc2ccccc2)CC1 | 132
Cc1nc2c3cnn(-c4ccccc4)c3ncn2n1 | 145
O=S(=O)(Nc1cccc2ncccc12)c1cccs1 | 78.5
Cc1cc(C)n2nc(SCC(=O)Nc3ccc(F)cc3)nc2n1 | 343
COc1ccccc1CNC(=O)C1CCN(Cc2nc(-c3cccc(Cl)c3)oc2C)CC1 | 158
Cn1cc(CNC(=O)C2c3ccccc3Oc3ccccc32)cn1 | 217
Cc1cc(=O)n2nc(N3CCCC3C(=O)NCc3ccccn3)sc2n1 (stereo unspecified) | 61
Cc1cc(=O)c2ccccc2[nH]1 | 91
COC(=O)c1ccccc1S(=O)(=O)N(Cc1cc2cc3c(cc2[nH]c1=O)OCO3)C1CCCCC1 | 103
Cc1cccc(N2CCN(C(=O)CCNC(=O)Cn3ccc4ccccc4c3=O)CC2)c1C | 246
Cc1ccc(-n2c(SCC(=O)Nc3nccs3)nc3c(c2=O)SCC3)cc1 | 282
O=C(NCCCN1CCN(c2cccc(Cl)c2)CC1)c1ccc(N2CCCC2=O)cc1 | 171
Cc1noc(/C=C/c2ccco2)c1S(=O)(=O)N1CCC(C(=O)N2CCc3ccccc3C2)CC1 | 197
Cc1ccc(-c2noc(CCC(=O)NCCCN3CCN(c4cccc(Cl)c4)CC3)n2)cc1 | 123
CC(C)CCNC(=O)C1CCN(c2nc3ccccc3o2)CC1 | 110
COc1ccc(-n2c(C)nc3c(cnn3-c3ccc(Cl)cc3)c2=O)cc1 | 84
COC(=O)c1ccccc1NC(=O)CN1CCC(n2nnc3cc(F)ccc32)CC1 | 112
COc1ccc(N2CCN(c3oc(COc4ccccc4Cl)nc3C#N)CC2)cc1 | 172

Reference: PubChem BioAssay AID1076 (NMMLSC, 2008)
